Assay results as given in PubChem BioAssay (Tox21).
Results filed as inconclusive are left out. Calls of active or inactive are those of the source. Unless noted, calls follow the shape of the dose curve; as a rule, active = well fitted curve in the direction sought with a large enough effect in the repeat runs; inconclusive = weak or mixed curves; inactive = no such curve, though single readings can be large; an effect the other way counts as inactive or inconclusive.

What was measured:
[1] = qHTS assay to identify small molecule antagonists of the estrogen receptor alpha (ER-alpha) signaling pathway using the BG1 cell line in the presence of 0.1 nM 17-beta-estradiol - cell viability counter screen (AID 1259241); also: nearly all actives have a fitted effect of over 40% in size
Summary of the method: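 VM7Luc4E2 cells (endogenous full-length ER-alpha, 4xERE-luciferase), cultured 5 days in charcoal-stripped serum, exposed to compounds with 0.1 nM 17beta-estradiol (final) for 22 hr at 37C. Viability read in same wells as live-cell protease fluorescence after 30 min.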

[2] = qHTS assay to identify small molecule antagonists of the androgen receptor (AR) signaling pathway using the MDA cell line in the presence of 0.5 nM R1881 - cell viability counter screen (AID 1259242); also: nearly all actives have a fitted effect of over 45% in size
Summary of the method: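 R1881 at 0.5 nM final stimulated MDA-kb2 cells during 16 hr compound treatment at 37C. Cytotoxicity read: CellTiter-Fluor fluorescence after 30 min.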

[3] = qHTS assay to identify small molecule HDAC inhibitors (AID 1259364);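 also: wild-type HCT-116 cells with endogenous class I/II HDAC activity; top concentration of the series differs between compounds; nearly all actives have a fitted effect of over 45% in size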
Summary of the method: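 Relative class I and II HDAC activity is taken from the luminogenic signal in HCT-116 cells, with compound exposure 2 hr and reagent development 30 min at room temperature.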

[4] = qHTS assay to identify small molecule agonists of the sonic hedgehog signaling (Shh) pathway - cell viability counter screen (AID 1259366); also: nearly all actives have a fitted effect of over 50% in size
Summary of the method: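 NIH/3T3-derived Gli1-Luc reporter cells, 2,000 per well, received compound after 4 h and were treated about 23 h at 37C. Viability measured in the same wells by CellTiter-Fluor fluorescence after 1 h.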

[5] = qHTS assay to identify small molecule antagonists of the sonic hedgehog signaling (Shh) pathway - cell viability counter screen (AID 1259367); also: nearly all actives have a fitted effect of over 55% in size
Summary of the method: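 After a 4 hr settling period, 3T3 Gli1-Luc cells were treated with DMSO-dissolved chemicals and conditioned medium, kept 24 hr at 37C in 5% CO2, and assayed for viability by CellTiter-Fluor fluorescence following 1 hr reagent incubation.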

[6] = qHTS assay to identify small molecule antagonists of the sonic hedgehog signaling (Shh) pathway (AID 1259369; calls by dose curve; also: nearly all actives have a fitted effect of over 45% in size)
Summary of the method: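 Conditioned medium drives Shh signalling in 3T3Gli1-Luc cells; compounds in DMSO co-applied, 24hr at 37 C, then luciferase luminescence.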

[7] = molecular target: Estrogen receptor beta (Homo sapiens) (UniProt Q92731); assay: qHTS assay to identify small molecule antagonists of the estrogen receptor beta (ER-beta) signaling pathway (AID 1259378; active = well fitted inhibition curve with a large enough effect in the signal ratio in the repeat runs, not every such curve was filed as active; the % refers to the signal ratio)
Estrogen receptor beta (Homo sapiens), sequence (Q92731 whole entry, looked up): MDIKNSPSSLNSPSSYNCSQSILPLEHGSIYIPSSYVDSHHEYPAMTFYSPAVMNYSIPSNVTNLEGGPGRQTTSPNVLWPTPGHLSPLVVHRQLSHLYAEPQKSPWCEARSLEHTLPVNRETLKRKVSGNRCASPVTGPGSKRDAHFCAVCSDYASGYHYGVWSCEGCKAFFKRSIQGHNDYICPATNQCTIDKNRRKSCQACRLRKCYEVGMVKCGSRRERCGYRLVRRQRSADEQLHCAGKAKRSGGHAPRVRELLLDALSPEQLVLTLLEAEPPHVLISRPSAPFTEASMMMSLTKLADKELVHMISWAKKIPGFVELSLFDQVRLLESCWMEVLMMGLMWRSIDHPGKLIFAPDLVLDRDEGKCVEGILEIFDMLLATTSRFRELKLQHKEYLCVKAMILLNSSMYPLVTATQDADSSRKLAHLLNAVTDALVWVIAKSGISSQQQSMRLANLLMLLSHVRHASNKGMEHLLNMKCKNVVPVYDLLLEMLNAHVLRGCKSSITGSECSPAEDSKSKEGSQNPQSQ
Summary of the method: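 ER-beta-UAS-bla HEK293T (GripTite) cells in 2% charcoal-stripped FBS medium were preincubated 6 hr at 37C, dosed with compound, then stimulated with 1 nM E2 (final) for 16 hr; beta-lactamase reporter read by B/G FRET fluorescence after 2 hr substrate loading.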

[8] = qHTS assay to identify small molecule agonists of the androgen receptor (AR) signaling pathway in the presence of an antagonist - cell viability counter screen (AID 1259379);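 also: MDA-kb2 human breast cancer cells carrying an MMTV luciferase reporter; series mostly up to about 92 µM; nearly all actives have a fitted effect of over 25% in size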
Summary of the method: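 A CellTiter-Fluor read-out measured viability of MDA-kb2 reporter cells (MMTV promoter with AR and GR response elements). Treatment: nilutamide 3.0uM final with compounds at 15 concentrations, 16 hr, 37C, 0% CO2.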

[9] = qHTS assay to identify small molecule agonists of the estrogen receptor beta (ER-beta) signaling pathway - cell viability counter screen (AID 1259380); also: nearly all actives have a fitted effect of over 30% in size
Summary of the method: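 Cells used were ER-beta-UAS-bla HEK293T in medium with 2% charcoal-stripped FBS. They were treated for 16 hr at 37C. Viability came from CellTiter-Glo luminescence.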

[10] = qHTS assay to identify small molecule agonists or antagonists of the thyroid stimulating hormone receptor (TSHR) signaling pathway - wild type cell line counter screen (AID 1259384; calls by dose curve)
Summary of the method: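 Wild-type HEK293 cells were plated 18 h at 37 C/5% CO2, pin-dosed with compound plus Ro20-1724 medium, held 30 min at room temperature, then given cAMP-d2 and anti-cAMP-cryptate; fluorescence was read after 1 h. Fifteen concentrations, triplicate.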

[11] = molecular target: Thyrotropin receptor (Homo sapiens) (UniProt P16473); assay: qHTS assay to identify small molecule antagonists of the thyroid stimulating hormone receptor (TSHR) signaling pathway (AID 1259385; calls by dose curve; also: nearly all actives have a fitted effect of over 20% in size)
Thyrotropin receptor (Homo sapiens), sequence (P16473 whole entry, looked up): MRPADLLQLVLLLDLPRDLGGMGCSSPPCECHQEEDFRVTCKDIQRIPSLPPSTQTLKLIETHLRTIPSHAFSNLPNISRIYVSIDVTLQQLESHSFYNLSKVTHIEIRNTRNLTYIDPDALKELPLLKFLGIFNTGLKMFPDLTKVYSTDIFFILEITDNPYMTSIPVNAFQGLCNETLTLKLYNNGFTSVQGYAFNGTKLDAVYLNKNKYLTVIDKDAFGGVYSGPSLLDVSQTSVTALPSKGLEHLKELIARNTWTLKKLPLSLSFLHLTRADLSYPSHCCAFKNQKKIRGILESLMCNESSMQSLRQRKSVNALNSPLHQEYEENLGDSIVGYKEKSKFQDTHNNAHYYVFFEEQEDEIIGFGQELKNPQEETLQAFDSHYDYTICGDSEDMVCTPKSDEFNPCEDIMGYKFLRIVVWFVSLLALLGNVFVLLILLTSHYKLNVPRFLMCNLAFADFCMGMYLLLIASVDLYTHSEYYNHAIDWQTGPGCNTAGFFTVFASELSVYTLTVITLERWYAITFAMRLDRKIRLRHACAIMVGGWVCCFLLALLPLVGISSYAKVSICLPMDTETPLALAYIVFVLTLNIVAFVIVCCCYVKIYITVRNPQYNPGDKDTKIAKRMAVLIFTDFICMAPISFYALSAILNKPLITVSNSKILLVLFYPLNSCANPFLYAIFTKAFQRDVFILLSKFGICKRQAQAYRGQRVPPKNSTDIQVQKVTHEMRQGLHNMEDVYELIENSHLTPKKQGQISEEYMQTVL
Summary of the method: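 TSHR-HEK293 cells were plated and held 18 h at 37C/5% CO2, then given compound plus Ro20-1724 and stimulated with TSH at 1.5 ng/mL final. After 30 min at room temperature, cAMP was detected with cAMP-d2/anti-cAMP-cryptate (1 h) by fluorescence.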

[12] = qHTS assay to identify small molecule HDAC inhibitors - cell viability counter screen (AID 1259365); also: series mostly up to about 92 µM; nearly all actives have a fitted effect of over 50% in size
Summary of the method: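 Wild-type HCT-116 cells, 1,500/well, cultured overnight, then compound-treated 2 h at 37 C. Viability measured as ATP luminescence with CellTiter-Glo after 30 min at room temperature.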

[13] = qHTS assay to identify small molecule agonists of the sonic hedgehog signaling (Shh) pathway (AID 1259368; calls by dose curve;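 also: NIH/3T3-derived 3T3Gli1-Luc cells carrying a stable Gli1-driven firefly luciferase reporter; series mostly up to about 92 µM; nearly all actives have a fitted effect of over 15% in size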)
Summary of the method: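 Mouse fibroblast (NIH/3T3) reporter cells with stably integrated Gli1-Luc were treated 24 hr with compound; firefly luciferase luminescence served as the read-out.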

[14] = qHTS assay to identify small molecule antagonists of the estrogen receptor beta (ER-beta) signaling pathway - cell viability counter screen (AID 1259382); also: series mostly up to about 92 µM; nearly all actives have a fitted effect of over 55% in size
Summary of the method: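 Agonist-stimulated (1nM E2) ER-beta-UAS-bla HEK293T cells are incubated with library compounds for 16 hr at 37C. Cell viability is then assessed in the reporter-assay wells by adding CellTiter-Glo and reading luminescence after 30 min.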

[15] = qHTS assay to identify small molecule phospholipidosis (PLD) inducers (AID 1259344; active = well fitted curve in the direction sought with a large enough effect; an effect the other way counts as inactive or inconclusive)
Summary of the method: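 HepG2 cells grown on collagen I take up LipidTOX Red while exposed to compound for 24 h; after fixation they are imaged at 20x and pit metrics are extracted.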

[16] = molecular target: Estrogen receptor beta (Homo sapiens) (UniProt Q92731); assay: qHTS assay to identify small molecule agonists of the estrogen receptor beta (ER-beta) signaling pathway (AID 1259377; active = well fitted activation curve with a large enough effect in the signal ratio in the repeat runs, not every such curve was filed as active; the % refers to the signal ratio)
Summary of the method: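 ER-beta-UAS-bla HEK293T cells in medium with 2% charcoal-stripped FBS were exposed to compounds for 16 h at 37C. Beta-lactamase reporter activity was read as fluorescence after 2 h with LiveBLAzer B/G FRET substrate at room temperature.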

[17] = molecular target: Androgen receptor (Homo sapiens) (UniProt P10275); assay: qHTS assay to identify small molecule antagonists of the androgen receptor (AR) signaling pathway using the MDA cell line in the presence of 0.5 nM R1881 (AID 1259243); also: nearly all actives have a fitted effect of over 50% in size
Androgen receptor (Homo sapiens), sequence (P10275 whole entry, looked up): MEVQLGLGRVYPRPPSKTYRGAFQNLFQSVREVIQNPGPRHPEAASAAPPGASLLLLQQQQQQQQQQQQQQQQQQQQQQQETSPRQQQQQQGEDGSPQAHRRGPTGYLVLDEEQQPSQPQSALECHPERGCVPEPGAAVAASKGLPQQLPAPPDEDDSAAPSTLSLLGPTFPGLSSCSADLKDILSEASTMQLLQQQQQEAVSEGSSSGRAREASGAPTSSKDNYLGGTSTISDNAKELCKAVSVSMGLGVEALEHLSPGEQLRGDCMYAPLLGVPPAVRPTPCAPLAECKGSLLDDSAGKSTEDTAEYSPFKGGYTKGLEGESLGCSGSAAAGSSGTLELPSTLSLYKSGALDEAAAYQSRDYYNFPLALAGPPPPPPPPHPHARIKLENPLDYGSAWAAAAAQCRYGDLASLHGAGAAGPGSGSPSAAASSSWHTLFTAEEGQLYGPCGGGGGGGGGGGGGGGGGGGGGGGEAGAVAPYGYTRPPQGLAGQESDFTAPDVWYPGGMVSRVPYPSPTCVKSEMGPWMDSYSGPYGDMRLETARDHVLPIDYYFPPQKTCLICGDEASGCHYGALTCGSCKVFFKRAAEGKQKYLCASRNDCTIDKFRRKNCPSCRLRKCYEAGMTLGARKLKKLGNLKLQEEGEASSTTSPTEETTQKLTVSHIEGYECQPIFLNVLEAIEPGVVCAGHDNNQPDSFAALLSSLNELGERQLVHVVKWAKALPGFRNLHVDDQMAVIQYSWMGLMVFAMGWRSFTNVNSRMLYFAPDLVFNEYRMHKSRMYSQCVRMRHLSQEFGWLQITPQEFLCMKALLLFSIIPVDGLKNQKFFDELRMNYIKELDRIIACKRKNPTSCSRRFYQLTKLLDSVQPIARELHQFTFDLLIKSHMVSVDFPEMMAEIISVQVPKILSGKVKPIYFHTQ
Summary of the method: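 We exposed MDA-kb2 cells to compounds under 0.5 nM R1881 stimulation for 16 hr at 37C and quantified MMTV-driven luciferase by luminescence.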

[18] = molecular target: Estrogen receptor (Homo sapiens) (UniProt P03372); assay: qHTS assay to identify small molecule antagonists of the estrogen receptor alpha (ER-alpha) signaling pathway using the BG1 cell line in the presence of 0.1 nM 17-beta-estradiol (AID 1259244); also: nearly all actives have a fitted effect of over 50% in size
Estrogen receptor (Homo sapiens), sequence (P03372 whole entry, looked up): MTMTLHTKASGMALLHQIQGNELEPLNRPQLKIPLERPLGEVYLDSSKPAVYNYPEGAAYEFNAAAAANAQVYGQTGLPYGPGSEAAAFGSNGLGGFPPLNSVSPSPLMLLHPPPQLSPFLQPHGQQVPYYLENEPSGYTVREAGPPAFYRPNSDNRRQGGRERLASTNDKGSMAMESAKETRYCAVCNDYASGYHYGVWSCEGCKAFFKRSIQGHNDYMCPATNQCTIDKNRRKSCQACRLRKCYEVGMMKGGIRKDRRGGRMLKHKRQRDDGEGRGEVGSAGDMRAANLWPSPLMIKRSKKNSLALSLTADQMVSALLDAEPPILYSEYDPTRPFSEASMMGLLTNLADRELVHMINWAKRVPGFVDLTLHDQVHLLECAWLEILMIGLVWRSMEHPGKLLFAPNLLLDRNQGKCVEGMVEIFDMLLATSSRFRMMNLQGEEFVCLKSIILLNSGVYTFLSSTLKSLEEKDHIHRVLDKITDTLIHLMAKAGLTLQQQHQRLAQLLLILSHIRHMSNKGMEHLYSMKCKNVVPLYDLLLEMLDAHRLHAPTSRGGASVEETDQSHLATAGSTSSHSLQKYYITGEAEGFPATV
Summary of the method: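 VM7Luc4E2; 4xERE-luciferase; 0.1 nM E2 final; 22 h co-incubation, 37C; ONE-Glo luminescence after 30 min at room temperature.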

[19] = molecular target: Androgen receptor (Homo sapiens) (UniProt P10275); assay: qHTS assay to identify small molecule agonists of the androgen receptor (AR) signaling pathway in the presence of an antagonist (AID 1259381; calls by dose curve; also: nearly all actives have a fitted effect of over 15% in size)
Summary of the method: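 Using human MDA-kb2 cells with an MMTV promoter–luciferase construct (AR and GR response elements), agonist activity is scored under 3.0uM nilutamide (final) co-treatment; 16hr incubation, 37C, luminescence readout via ONE-Glo.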

[20] = molecular target: Estrogen receptor (Homo sapiens) (UniProt P03372); assay: qHTS assay to identify small molecule agonists of the estrogen receptor alpha (ER-alpha) signaling pathway in the presence of an antagonist (AID 1259383; calls by dose curve; also: top concentration of the series differs between compounds; nearly all actives have a fitted effect of over 15% in size)
Summary of the method: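 Using VM7Luc4E2 cells seeded 24hr before treatment, antagonist ICI-182,780 (10.0nM final) was added, followed by compounds at 15 concentrations. Plates incubated 22hr; ONE-Glo luminescence quantified reporter activity.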

Measured: Potency

CC(C)(C)OOC(C)(C)CCC(C)(C)OOC(C)(C)C
inactive: [1] | [2] | [3] | [4] | [5] | [6] | [7] | [8] | [9] | [10] | [11]

c1ccc2c(c1)-c1cccc3cccc-2c13
not listed: [15] | [16] | [17] | [18] | [19] | [20]
inactive: all other assays above

CC(C)CCON=O
not listed: [17] | [18] | [19] | [20]
inactive: all other assays above

CC(Oc1cccc(Cl)c1)C(=O)O (stereo not given)
not listed: [6] | [14] | [15] | [16] | [17] | [18] | [19] | [20]
inactive: all other assays above

OCCCl
inactive: [1] | [2] | [3] | [4] | [5] | [6] | [7] | [8] | [9] | [14]

CCCCCBr
not listed: [2] | [11] | [15]
inactive: all other assays above
